In PubChem BioAssay (EPA / NIEHS):
Inconclusive results are not listed. Activity calls are given as the source filed them. How the source made its calls: active means hit-call score of the fitted dose curve at least 0.9, where 1 is the maximum; inconclusive means response in the unintended direction; inactive means score below 0.9.

Columns and labels:
[1] = TOX21_p53_BLA_p2_viability: Viability Assessment in the Tox21 HCT-116 p53 Agonism Beta-lactamase Assay, Phase 2 (AID 2283591);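 further: compound exposure lasted 16 h at 37 °C; actives lower the ATP signal meaning cytotoxicity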
In short: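 HCT116 p53-bla cells, 4000/well, dosed after 5 h plating (217-fold dilution of DMSO stocks) and incubated 16 h at 37C. Viability taken as cellular ATP by CellTiter-Glo luminescence after 30 min RT; signal loss marks cytotoxicity.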

[2] = molecular target: Cellular tumor antigen p53 (Homo sapiens) (UniProt P04637); assay: TOX21_p53_BLA_p2_ratio: Tox21 HCT-116 p53 Agonism Beta-lactamase Assay, Ratio, Phase 2 (AID 2283592)
Sequence of Cellular tumor antigen p53 (Homo sapiens) (P04637 whole entry, looked up): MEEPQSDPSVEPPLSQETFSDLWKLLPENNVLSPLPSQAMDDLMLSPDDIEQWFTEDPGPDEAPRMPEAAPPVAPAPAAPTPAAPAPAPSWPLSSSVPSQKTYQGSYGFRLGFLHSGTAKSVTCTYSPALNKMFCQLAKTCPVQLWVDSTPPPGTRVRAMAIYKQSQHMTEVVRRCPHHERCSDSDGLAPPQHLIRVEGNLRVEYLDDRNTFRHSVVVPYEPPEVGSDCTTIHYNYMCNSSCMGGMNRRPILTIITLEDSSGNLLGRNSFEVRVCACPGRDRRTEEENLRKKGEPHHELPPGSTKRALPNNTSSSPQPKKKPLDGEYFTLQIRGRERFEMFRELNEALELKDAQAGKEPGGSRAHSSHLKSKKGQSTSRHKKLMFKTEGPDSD
In short: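 In this cell-based reporter format, HCT116 cells were dosed with chemicals delivered from DMSO by 217-fold dilution and incubated 16 h at 37C. Emission at 460 and 530 nm after 2 h CCF4-AM loading provided the ratio, fitted upward versus DMSO.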

[3] = TOX21_p53_BLA_p3_viability: Viability Assessment in the Tox21 HCT-116 p53 Agonism Beta-lactamase Assay, Phase 3 (AID 2283593);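 further: cells exposed to compound for 16 h before reading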
In short: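 HCT116 cells, 4000/well, dosed 5 h after plating by pin transfer (217-fold dilution from DMSO stock) and incubated 16 h at 37C, 5% CO2. Viability read as ATP luminescence with CellTiter-Glo after 30 min at room temperature.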

[4] = molecular target: Cellular tumor antigen p53 (Homo sapiens) (UniProt P04637); assay: TOX21_p53_BLA_p3_ratio: Tox21 HCT-116 p53 Agonism Beta-lactamase Assay, Ratio, Phase 3 (AID 2283596)
In short: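 HCT116 p53-bla cells (4000/well) given compound in DMSO (217-fold dilution) after 5 h, incubated 16 h at 37C. CCF4-AM substrate 2 h at room temperature; 460/530 nm emission ratio, gain fitted against DMSO.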

[5] = molecular target: Cellular tumor antigen p53 (Homo sapiens) (UniProt P04637); assay: TOX21_p53_BLA_p5_ratio: Tox21 HCT-116 p53 Agonism Beta-lactamase Assay, Ratio, Phase 5 (AID 2283599)
In short: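 HCT-116 p53-bla cells (4000/well) plated 5 h, dosed with compound (217-fold DMSO dilution) for 16 h at 37 C; CCF4-AM substrate 2 h at room temperature. Activity is the 460/530 nm emission ratio (405 nm excitation), fitted in gain-of-signal direction versus DMSO.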

[6] = TOX21_p53_BLA_p5_viability: Viability Assessment in the Tox21 HCT-116 p53 Agonism Beta-lactamase Assay, Phase 5 (AID 2283600)
In short: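 Compounds, pinned from DMSO at 217-fold dilution, were left on the cells for 16 h. The viability endpoint was ATP content measured by CellTiter-Glo luminescence, where falling signal reflects cytotoxicity.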

[7] = molecular target: Cellular tumor antigen p53 (Homo sapiens) (UniProt P04637); assay: TOX21_p53_BLA_p4_ratio: Tox21 HCT-116 p53 Agonism Beta-lactamase Assay, Ratio, Phase 4 (AID 2283601)
In short: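 HCT-116 p53 beta-lactamase reporter cells (4000/well) preincubated 5 h, then compound (217-fold dilution of DMSO stock) for 16 h at 37C. CCF4-AM substrate added 2 h at room temperature; 460/530 nm emission ratio fitted upward versus DMSO.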

[8] = TOX21_p53_BLA_p4_viability: Viability Assessment in the Tox21 HCT-116 p53 Agonism Beta-lactamase Assay, Phase 4 (AID 2283597);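 further: hits lower the luminescence signal meaning cytotoxicity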
In short: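 We seeded HCT116 p53 reporter cells at 4000/well and waited 5 h. We then added compounds in DMSO at a 217-fold dilution and incubated for 16 h. Viability was read as CellTiter-Glo luminescence after 30 min at RT.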

PGR (gene 5241) [9] = molecular target: PGR (gene 5241) (UniProt P06401); assay: TOX21_PR_BLA_Followup_Antagonist_ratio: Tox21 HEK293 Progesterone Receptor (PR) Antagonism Beta-lactamase Follow-Up Assay, Ratio (AID 2283934)
Sequence of PGR (gene 5241) (P06401 whole entry, looked up): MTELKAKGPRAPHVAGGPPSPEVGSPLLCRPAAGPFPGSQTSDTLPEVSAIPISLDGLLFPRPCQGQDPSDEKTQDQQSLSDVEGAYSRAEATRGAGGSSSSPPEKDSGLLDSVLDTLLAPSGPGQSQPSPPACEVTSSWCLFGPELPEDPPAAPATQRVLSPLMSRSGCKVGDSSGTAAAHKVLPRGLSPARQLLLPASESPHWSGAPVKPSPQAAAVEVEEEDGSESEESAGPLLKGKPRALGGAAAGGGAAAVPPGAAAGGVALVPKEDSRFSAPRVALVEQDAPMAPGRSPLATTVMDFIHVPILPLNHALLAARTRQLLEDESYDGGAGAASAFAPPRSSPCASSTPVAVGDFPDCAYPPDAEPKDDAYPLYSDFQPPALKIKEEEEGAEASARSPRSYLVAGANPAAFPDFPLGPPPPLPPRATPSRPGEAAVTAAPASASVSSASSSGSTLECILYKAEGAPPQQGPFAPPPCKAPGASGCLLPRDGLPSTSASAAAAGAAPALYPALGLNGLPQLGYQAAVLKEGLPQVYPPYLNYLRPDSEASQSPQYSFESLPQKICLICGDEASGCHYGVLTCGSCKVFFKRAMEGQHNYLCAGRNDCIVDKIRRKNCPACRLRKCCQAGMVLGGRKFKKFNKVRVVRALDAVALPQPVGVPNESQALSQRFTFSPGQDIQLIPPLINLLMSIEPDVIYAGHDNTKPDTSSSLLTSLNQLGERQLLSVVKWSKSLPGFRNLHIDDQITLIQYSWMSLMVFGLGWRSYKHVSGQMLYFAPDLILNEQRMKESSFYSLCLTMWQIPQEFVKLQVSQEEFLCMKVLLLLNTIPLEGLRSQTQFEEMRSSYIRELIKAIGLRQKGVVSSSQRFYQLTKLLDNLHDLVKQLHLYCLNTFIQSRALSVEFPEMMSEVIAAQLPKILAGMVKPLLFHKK
In short: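 HEK293T PR-UAS-bla, 2% CS-FBS; 6 hr plating, then cpd + R5020 (1 nM final), 16 hr 37C/5% CO2. B/G FRET substrate 2 h RT. Ratio ch2/ch1 vs DMSO; CellTiter-Glo viability multiplexed, autofluorescence checked.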

[10] = TOX21_PR_BLA_Followup_Agonist_viability: Viability Assessment in the Tox21 HEK293 Progesterone Receptor (PR) Agonism Beta-lactamase Follow-Up Assay (AID 2283935);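 further: cells exposed to compound for 16 hr at 37 °C; signal loss means lower viability so actives are cytotoxic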
In short: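 HEK293T PR-UAS-bla, 3,000 cells/well, 2% CS-FBS; 6 hr pre-incubation; cpd in DMSO, 16 hr 37C; LiveBLAzer 2 hr RT, then CellTiter-Glo 30 min RT, luminescence. Decrease = lost viability.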

[11] = TOX21_PR_BLA_Followup_Antagonist_viability: Viability Assessment in the Tox21 HEK293 Progesterone Receptor (PR) Antagonism Beta-lactamase Follow-Up Assay (AID 2283936);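 further: hits lower the luminescence signal meaning cytotoxicity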
In short: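 PR-UAS-bla HEK293T cells (3,000/well, 2% charcoal-stripped FBS) given compound plus R5020 agonist, 16 h at 37C. CellTiter-Glo added after bla read, 30 min at room temperature; luminescence loss indicates cytotoxicity.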

PGR (gene 5241) [12] = molecular target: PGR (gene 5241) (UniProt P06401); assay: TOX21_PR_LUC_Followup_Antagonist: Tox21 HEK293 Progesterone Receptor (PR) Antagonism Luciferase Follow-Up Assay (AID 2283938);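 further: curve fitted upward as signal gain over DMSO baseline despite antagonist label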
In short: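 Luminescence from ONE-Glo reagent, measured after 30 min at room temperature, served as readout. Cells (HEK293 carrying PR-A-luc) had been treated 16 h at 37C with DMSO-dissolved compounds. Activity was fitted against DMSO controls.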

[13] = TOX21_PR_LUC_Followup_Agonist_viability: Viability Assessment in the Tox21 HEK293 Progesterone Receptor (PR) Agonism Luciferase Follow-Up Assay (AID 2283941);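 further: loss of signal means cytotoxicity so actives lower viability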
In short: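 Cells were kept 5 days in charcoal-stripped serum medium before plating HEK293-PR-A-luc at 3,000 cells/well. After 5 h they received DMSO-dissolved compound and incubated 16 h at 37C. Viability was taken from CellTiter-Glo ATP luminescence.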

C[C@@H](CO)NC(=O)[C@@H]1C=C2c3cccc4[nH]cc(c34)C[C@H]2N(C)C1
outcome [1]: inactive | outcome [2]: inactive | outcome [3]: inactive | outcome [4]: inactive | outcome [5]: inactive | outcome [6]: inactive | outcome [7]: inactive

COc1cc(N)c(Cl)cc1C(=O)NC1CN2CCC1CC2 (centres undefined)
outcome [1]: inactive | outcome [2]: inactive | outcome [3]: inactive | outcome [4]: inactive | outcome [8]: inactive | outcome [7]: inactive

CNC(C)[C@@H]1CC[C@@H](N)[C@@H](O[C@H]2[C@H](O)[C@@H](O[C@H]3OC[C@](C)(O)[C@H](NC)[C@H]3O)[C@H](N)C[C@@H]2N)O1 (some centres undefined) (tested in a mixture with another compound)
outcome [1]: inactive | outcome [2]: inactive | outcome [3]: inactive | outcome [4]: inactive | outcome [6]: inactive

Clc1ccccc1-c1ccccc1Cl
outcome [1]: inactive | outcome [2]: inactive | AC50 [3]: 62.2 µM (active) | outcome [4]: inactive | outcome [5]: inactive | outcome [7]: inactive

C[C@]12CC[C@H]3[C@@H](CCC4=CC(=O)CC[C@@H]43)[C@@H]1CC[C@@H]2O
outcome (PGR (gene 5241) [9]): inactive | outcome [10]: inactive | outcome [11]: inactive | outcome (PGR (gene 5241) [12]): inactive | outcome [13]: inactive
